These results are taken from PubChem BioAssay.

Assay [1] is described as follows: antimalarial activity against Dd2 strain (AID 2302;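 active means growth inhibition above 50% at the single 2 µM test dose, taken to imply half-maximal potency below 2 µM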;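 further: 0% = DMSO untreated growth and 100% = chloroquine plus artemisinin killed control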). The following applies: P. falciparum Dd2 in RBCs, LDH growth readout, 72 h; at 2 µM; stronger effect = higher value.
The nature of assay [2]: human hepatoma cell viability loss – ATP luminescence, cytotoxicity control for P. falciparum antimalarial project, primary screen (AID 2303;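 active means inhibition above 50%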;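 further: 0% = DMSO wells and 100% = digitonin-killed cells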). Particulars: HepG2 viability, 24-48 h, at 10 µM, stronger effect = higher value.
For assay [3], the target named is L-lactate dehydrogenase (Plasmodium falciparum (isolate CDC / Honduras)) (UniProt Q27743). Put plainly: PfLDH activity inhibition – cell lysate, 3D7 strain, counter-screen for P. falciparum growth inhibition project (AID 2304).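 Further: 0% = vehicle and 100% = reference inhibitor.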 The following applies: P. falciparum 3D7 crude extract, LDH APAD/NBT absorbance; at 2 µM; stronger effect = higher value. (A counterscreen serves to expose hits that act by an unwanted route or on another target.)

Assay [4] can be described thus: inhibition of 3D7 malaria parasite growth – strain 3D7 (AID 2306).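 Further: 0% = DMSO wells and 100% = chloroquine plus artemisinin control wells.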 The following applies: P. falciparum 3D7 erythrocytic growth, LDH absorbance, 72 h; at 2 µM; stronger effect = higher value.
For assay [5], the target named is Calcium-dependent protein kinase 1 (Plasmodium falciparum (isolate 3D7)) (UniProt P62344). Description: PfCDPK1 kinase inhibitors, biochemical, TCAMS library (AID 1159585; cut-off not given, nearly all actives have IC50 up to about 0.98 µM;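 further: inhibitors leave more ATP so luminescence rises with inhibition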). Particulars: recombinant PfCDPK1, Kinase-Glo ATP depletion luminescence. Background: In Kinase-Glo more light means more ATP remaining.
For assay [6], the target named is Plasmodium falciparum protein kinase 6 (PK6, PF3D7_1337100) (UniProt Q8IDW1). Description: PfPK6 kinase inhibitors, biochemical, TCAMS library (AID 1159586). Particulars: recombinant PfPK6, Kinase-Glo ATP depletion luminescence.
Assay [7] addresses Protein kinase 7 (PK7), Plasmodium falciparum 3D7 (PF3D7_0213400) (UniProt Q7YTF7). Description: inhibition of Plasmodium PK7 catalytic activity – biochemical, TCAMS antimalarial set, Kinase-Glo luminescence (AID 1159587). The following applies: recombinant PfPK7, Kinase-Glo ATP depletion luminescence.
Assay [8] concerns the target Calcium-dependent protein kinase 4 (Plasmodium falciparum (isolate 3D7)) (UniProt Q8IBS5). Put plainly: PfCDPK4 kinase inhibitors, biochemical, TCAMS library (AID 1159588; cut-off not given, nearly all actives have IC50 up to about 0.91 µM). The following applies: recombinant PfCDPK4, Kinase-Glo ATP depletion luminescence.

Values without a mark were called inactive. For part of these data: Entries with a potency or affinity are not part of this list. Calls of active or inactive are those of the source. Unless noted, how the calls were made is not given here.

Calcium-dependent protein kinase 4 (Plasmodium falciparum (isolate 3D7)), sequence (Q8IBS5 whole entry, looked up): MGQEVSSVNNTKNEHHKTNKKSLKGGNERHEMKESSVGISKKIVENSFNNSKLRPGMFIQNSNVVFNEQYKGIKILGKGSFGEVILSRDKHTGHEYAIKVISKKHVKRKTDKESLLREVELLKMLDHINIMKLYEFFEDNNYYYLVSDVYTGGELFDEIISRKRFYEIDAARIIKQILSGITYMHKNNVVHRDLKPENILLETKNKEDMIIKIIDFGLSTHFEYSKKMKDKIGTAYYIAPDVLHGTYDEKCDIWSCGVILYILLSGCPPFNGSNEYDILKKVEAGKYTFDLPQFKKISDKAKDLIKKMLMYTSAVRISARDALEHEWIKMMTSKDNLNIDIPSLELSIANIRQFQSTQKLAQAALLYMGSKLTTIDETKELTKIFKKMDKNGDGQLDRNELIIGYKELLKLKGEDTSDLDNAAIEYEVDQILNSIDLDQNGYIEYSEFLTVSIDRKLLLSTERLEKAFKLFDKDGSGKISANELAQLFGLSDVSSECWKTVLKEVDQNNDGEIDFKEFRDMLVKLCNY
L-lactate dehydrogenase (Plasmodium falciparum (isolate CDC / Honduras)), sequence (Q27743 whole entry, looked up): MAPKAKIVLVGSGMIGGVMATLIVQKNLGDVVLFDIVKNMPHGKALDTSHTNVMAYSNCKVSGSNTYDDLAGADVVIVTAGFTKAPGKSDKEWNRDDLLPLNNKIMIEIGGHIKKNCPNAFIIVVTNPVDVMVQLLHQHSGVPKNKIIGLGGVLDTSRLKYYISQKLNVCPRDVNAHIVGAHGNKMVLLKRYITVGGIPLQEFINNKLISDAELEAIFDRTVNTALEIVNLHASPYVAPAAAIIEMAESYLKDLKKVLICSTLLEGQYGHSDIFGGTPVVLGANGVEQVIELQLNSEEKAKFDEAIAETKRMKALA
Calcium-dependent protein kinase 1 (Plasmodium falciparum (isolate 3D7)), sequence (P62344 whole entry, looked up): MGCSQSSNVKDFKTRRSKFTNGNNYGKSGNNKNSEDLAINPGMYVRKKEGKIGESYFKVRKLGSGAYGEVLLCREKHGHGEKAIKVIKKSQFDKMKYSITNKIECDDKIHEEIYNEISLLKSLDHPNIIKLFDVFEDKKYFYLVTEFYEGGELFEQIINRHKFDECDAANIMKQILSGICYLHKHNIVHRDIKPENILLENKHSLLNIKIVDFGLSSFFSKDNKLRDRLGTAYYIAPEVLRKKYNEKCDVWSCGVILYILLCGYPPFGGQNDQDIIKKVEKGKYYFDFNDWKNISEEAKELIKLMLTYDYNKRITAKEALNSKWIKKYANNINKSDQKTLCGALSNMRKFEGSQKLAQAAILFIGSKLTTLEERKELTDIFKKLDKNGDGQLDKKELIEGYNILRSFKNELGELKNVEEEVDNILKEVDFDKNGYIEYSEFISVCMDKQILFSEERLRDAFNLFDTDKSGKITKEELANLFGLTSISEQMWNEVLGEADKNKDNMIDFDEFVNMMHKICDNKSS
Plasmodium falciparum protein kinase 6 (PK6, PF3D7_1337100), sequence (Q8IDW1 1-305): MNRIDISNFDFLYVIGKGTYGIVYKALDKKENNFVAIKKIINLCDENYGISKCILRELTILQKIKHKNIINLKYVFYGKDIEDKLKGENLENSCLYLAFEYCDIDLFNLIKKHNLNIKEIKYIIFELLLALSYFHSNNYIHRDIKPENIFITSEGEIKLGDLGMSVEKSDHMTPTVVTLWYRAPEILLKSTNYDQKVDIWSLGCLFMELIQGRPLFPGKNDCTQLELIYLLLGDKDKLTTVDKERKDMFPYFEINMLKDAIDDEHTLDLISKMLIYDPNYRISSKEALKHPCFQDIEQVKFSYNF
Protein kinase 7 (PK7), Plasmodium falciparum 3D7 (PF3D7_0213400), sequence (Q7YTF7 1-343): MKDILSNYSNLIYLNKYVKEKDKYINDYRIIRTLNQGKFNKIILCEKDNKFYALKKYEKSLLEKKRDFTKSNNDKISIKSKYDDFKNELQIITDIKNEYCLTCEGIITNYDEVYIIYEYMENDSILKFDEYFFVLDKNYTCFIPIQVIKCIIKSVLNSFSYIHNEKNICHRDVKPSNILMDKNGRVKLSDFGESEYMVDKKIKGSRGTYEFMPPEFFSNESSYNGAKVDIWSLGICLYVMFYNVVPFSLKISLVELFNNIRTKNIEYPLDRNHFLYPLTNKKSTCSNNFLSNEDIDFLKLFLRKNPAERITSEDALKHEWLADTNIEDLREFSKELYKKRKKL

Take `COc1ccc2nccc([C@@H](O)CN3CCC(NCc4ccc5c(c4)NC(=O)CS5)CC3)c2n1`: the growth inhibition in assay [1] was 34%; in assay [4] it was 101% (active). Moreover, the inhibition – broadly, the change of the read-out against control, counted positive when it falls – in assay [2] is 1%; in assay [3] it was -3%. Also, the outcome in assay [5], in assay [6], in assay [7] and in assay [8] was inactive.

With `CCN(CC)S(=O)(=O)c1ccc(C(C)NC(=O)c2ccccc2COc2ccccc2)cc1` (stereo not drawn), the growth inhibition in assay [1] was 89% (active); in assay [4] it was 100% (active). Besides, the inhibition in assay [2] is -3%; in assay [3], 4%. In addition, the outcome in assay [5], in assay [6], in assay [7] and in assay [8] was inactive.

Take `CS(=O)(=O)Nc1ccc2[nH]cc(C3CCN(CC4CCC(NC(=O)/C=C/c5ccc(Cl)c(Cl)c5)CC4)CC3)c2n1` (stereo not drawn): the growth inhibition was 10% in assay [1] and 99% (active) in assay [4]. Also, the inhibition in assay [2] was 2%; in assay [3], -5%. For the same molecule, the outcome in assay [5], in assay [6], in assay [7] and in assay [8] was inactive.

Consider `Cc1cccc(C(=O)N2CCN(Cc3cccc(NC(=O)c4ccco4)c3)CC2)c1`, for which the growth inhibition is 79% (active) in assay [1] and 94% (active) in assay [4]. Besides, the figures for the inhibition in assay [2] and in assay [3] were 7% and 1%, respectively. Also, the outcome in assay [5], in assay [6], in assay [7] and in assay [8] was inactive.

Turning to `Oc1ccccc1CN1CCCC(COC(c2ccc(F)cc2)c2ccc(F)cc2)C1` (stereo not drawn), the growth inhibition in assay [1] was 98% (active); in assay [4], 97% (active). In addition, the values for the inhibition in assay [2] and in assay [3] were 19% and 1%, respectively. Further, the result in assay [5], in assay [6], in assay [7] and in assay [8] was inactive.

Take `Clc1ccc(CNC2CCN(CC3CCCCC3)CC2)cc1`: the growth inhibition in assay [1] is 15%; in assay [4], 92% (active). In addition, the inhibition was 12% in assay [2] and 5% in assay [3]. The outcome in assay [5], in assay [6], in assay [7] and in assay [8] was inactive.

Regarding `CC(=O)c1cccc2[nH]c(C(=O)NC3CCC(CCN4CCc5ccc(C#N)cc5C4)CC3)cc12` (stereo not drawn), the values for the growth inhibition in assay [1] and in assay [4] were 0% and 96% (active), respectively. Further, the results for the inhibition in assay [2] and in assay [3] were 12% and 1%, respectively. Besides, the result in assay [5], in assay [6], in assay [7] and in assay [8] was inactive.

Turning to `O=C(Cn1c(SCc2cccc(F)c2F)cc(=O)c2ccccc21)N(CCCn1ccnc1)Cc1ccc(-c2ccc(C(F)(F)F)cc2)cc1`, the growth inhibition in assay [1] and in assay [4] was 99% (active) in each case. The inhibition in assay [2] was 21%; in assay [3], -5%. The outcome in assay [5], in assay [6], in assay [7] and in assay [8] was inactive.

In the case of `CCCN1CCN(c2ccc(NS(=O)(=O)c3ccc(C(=O)Nc4ccc(Cl)cc4)cc3)cc2)CC1`, the growth inhibition in assay [1] was 50% (active); in assay [4], 100% (active). The inhibition was 4% in assay [2] and -4% in assay [3]. The outcome in assay [5], in assay [6], in assay [7] and in assay [8] was inactive.

Turning to `CC1(C)N=C(NC(=O)c2cc([N+](=O)[O-])cc([N+](=O)[O-])c2)N=C(N)N1OCc1cccc2ccccc12`, the growth inhibition in assay [1] was 20%; in assay [4] it was 94% (active). Also, the figures for the inhibition in assay [2] and in assay [3] were 66% (active) and -6%, respectively. Further, the outcome in assay [5], in assay [6], in assay [7] and in assay [8] was inactive.

For the molecule `O=C(NCCCN1CCCC1=O)c1cnc(N2CCC(Oc3ccccc3)CC2)c(Cl)c1`, the growth inhibition in assay [1] was 93% (active); in assay [4], 97% (active). Further, the inhibition in assay [2] was 7%; in assay [3] it was -2%. Further, the outcome in assay [5], in assay [6], in assay [7] and in assay [8] was inactive.

As to `NC(=O)c1cccc(-n2ccc3cc(CNC4Cc5ccccc5C4)ccc32)c1`, the growth inhibition in assay [1] is 7%; in assay [4] it was 88% (active). Besides, the inhibition was 17% in assay [2] and -1% in assay [3]. Further, the outcome in assay [5], in assay [6], in assay [7] and in assay [8] was inactive.

Consider `COc1cc2nc(N3CCC(C(N)=O)CC3)nc(NCc3ccccc3)c2cc1OC`, for which the values for the growth inhibition in assay [1] and in assay [4] were 23% and 100% (active), respectively. For the same molecule, the inhibition was 23% in assay [2] and -7% in assay [3]. The outcome in assay [5], in assay [6], in assay [7] and in assay [8] was inactive.

In the case of `Cc1ccc(C)c2sc(N(CCCn3ccnc3)C(=O)C=Cc3cccs3)nc12`, the growth inhibition in assay [1] was 93% (active); in assay [4], 101% (active). In addition, the figures for the inhibition in assay [2] and in assay [3] were 20% and 0%, respectively. Besides, the outcome in assay [5], in assay [6], in assay [7] and in assay [8] was inactive.

Regarding `CN1CCN(C(=O)CN2CCC3(CCC2=O)NC(=O)c2ccccc2O3)CC1` (stereo not drawn), the growth inhibition in assay [1] is 98% (active); in assay [4], 99% (active). The results for the inhibition in assay [2] and in assay [3] were -7% and 2%, respectively. In addition, the result in assay [5], in assay [6], in assay [7] and in assay [8] was inactive.

`CCNc1cc(C(=O)N[C@@H](Cc2cccc(F)c2)[C@H](O)CNC(C)CCCC(C)C)cc(N2CCCCS2(=O)=O)c1` (stereo partly drawn): the results for the growth inhibition in assay [1] and in assay [4] were 97% (active) and 98% (active), respectively. The inhibition in assay [2] is -3%; in assay [3] it was -4%. The outcome in assay [5], in assay [6], in assay [7] and in assay [8] was inactive.

For the molecule `COc1ccc(Nc2ncc3c(-c4cccc(NC(=O)Cc5cccnc5)c4)c[nH]c3n2)cc1OC`, the growth inhibition in assay [1] is 85% (active); in assay [4], 98% (active). For the same molecule, the figures for the inhibition in assay [2] and in assay [3] were 27% and 1%, respectively. The outcome in assay [5], in assay [6], in assay [7] and in assay [8] was inactive.

Regarding `C#CCOc1ccc(N2C(N)=NC(N)=NC2(C)C)cc1`, the growth inhibition was -3% in assay [1] and 94% (active) in assay [4]. Moreover, the inhibition is 43% in assay [2] and 6% in assay [3]. The result in assay [5], in assay [6], in assay [7] and in assay [8] was inactive.

Regarding `COc1ccc(CNCc2ccc(-c3cccc(-c4nc5c(C)cccc5[nH]4)c3)cc2)cc1`, the growth inhibition is 101% (active) in assay [1] and 102% (active) in assay [4]. Further, the inhibition in assay [2] was 69% (active); in assay [3] it was -7%. For the same molecule, the result in assay [5], in assay [6], in assay [7] and in assay [8] was inactive.

With `CCC(=O)N1CCc2cc(Br)cc(S(=O)(=O)N3CC(C)CC(C)C3)c21` (stereo not drawn), the growth inhibition in assay [1] was 84% (active); in assay [4] it was 85% (active). Further, the inhibition was 5% in assay [2] and -3% in assay [3]. In addition, the outcome in assay [5], in assay [6], in assay [7] and in assay [8] was inactive.

As for `CN(Cc1cccc(O)c1)C1CCCN(c2cc(NC(=O)c3ccc(F)cc3)ccn2)C1` (stereo not drawn), the growth inhibition was 12% in assay [1] and 91% (active) in assay [4]. Also, the inhibition was 8% in assay [2] and -2% in assay [3]. For the same molecule, the outcome in assay [5], in assay [6], in assay [7] and in assay [8] was inactive.
